PubChem BioAssay (NCATS)
Inconclusive results are not listed. Where a call stands in place of a potency, no number is given. Active and inactive are the calls of the source. Calls follow the shape of the dose curve; as a rule, active = well fitted curve in the direction sought with a large enough effect; inconclusive = small, poorly fitted or top-dose-only effect, or another doubt; inactive = no such curve, though single readings can be large; an effect the other way counts as inactive or inconclusive.

Assays:
[1] = system: Zika virus NS2B-NS3 protease (linked construct); experiment: Primary screen NINDS Rhodamine qHTS for Zika virus inhibitors (AID 1347160); also: nearly all actives have a fitted effect of over 55% in size; also: potency is read from the fitted curve at half-maximal effect
Outline: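 Aprotinin served as in-plate control. Conditions: 25 nM linked NS2B-NS3, pH 8.0 Tris buffer, titrated compounds, 15 min preincubation and 15 min reaction with 1.5 microM Rhod110 substrate at room temperature.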

[2] = system: Zika virus NS2B-NS3 protease (unlinked complex); experiment: Primary screen GU Rhodamine qHTS for Zika virus inhibitors: Unlinked NS2B-NS3 protease assay (AID 1347159); also: nearly all actives have a fitted effect of over 60% in size; also: potency is read from the fitted curve at half-maximal effect
Outline: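 Buffer 10 mM Tris-HCl pH 8.0, 0.01% Tween 20. Unlinked protease 25 nM; compound preincubation 15 min, RT, protected from light. Substrate Rhod110, 1.5 microM; ~15% conversion in 15 min.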

[3] = target: Lysine-specific demethylase 5B (Homo sapiens) (UniProt Q9UGL1); experiment: Optimization screen for KDM5B Histone Demethylases FDH coupled qHTS against the LOPAC library (AID 1347166)
Lysine-specific demethylase 5B (Homo sapiens), sequence (Q9UGL1 whole entry, looked up): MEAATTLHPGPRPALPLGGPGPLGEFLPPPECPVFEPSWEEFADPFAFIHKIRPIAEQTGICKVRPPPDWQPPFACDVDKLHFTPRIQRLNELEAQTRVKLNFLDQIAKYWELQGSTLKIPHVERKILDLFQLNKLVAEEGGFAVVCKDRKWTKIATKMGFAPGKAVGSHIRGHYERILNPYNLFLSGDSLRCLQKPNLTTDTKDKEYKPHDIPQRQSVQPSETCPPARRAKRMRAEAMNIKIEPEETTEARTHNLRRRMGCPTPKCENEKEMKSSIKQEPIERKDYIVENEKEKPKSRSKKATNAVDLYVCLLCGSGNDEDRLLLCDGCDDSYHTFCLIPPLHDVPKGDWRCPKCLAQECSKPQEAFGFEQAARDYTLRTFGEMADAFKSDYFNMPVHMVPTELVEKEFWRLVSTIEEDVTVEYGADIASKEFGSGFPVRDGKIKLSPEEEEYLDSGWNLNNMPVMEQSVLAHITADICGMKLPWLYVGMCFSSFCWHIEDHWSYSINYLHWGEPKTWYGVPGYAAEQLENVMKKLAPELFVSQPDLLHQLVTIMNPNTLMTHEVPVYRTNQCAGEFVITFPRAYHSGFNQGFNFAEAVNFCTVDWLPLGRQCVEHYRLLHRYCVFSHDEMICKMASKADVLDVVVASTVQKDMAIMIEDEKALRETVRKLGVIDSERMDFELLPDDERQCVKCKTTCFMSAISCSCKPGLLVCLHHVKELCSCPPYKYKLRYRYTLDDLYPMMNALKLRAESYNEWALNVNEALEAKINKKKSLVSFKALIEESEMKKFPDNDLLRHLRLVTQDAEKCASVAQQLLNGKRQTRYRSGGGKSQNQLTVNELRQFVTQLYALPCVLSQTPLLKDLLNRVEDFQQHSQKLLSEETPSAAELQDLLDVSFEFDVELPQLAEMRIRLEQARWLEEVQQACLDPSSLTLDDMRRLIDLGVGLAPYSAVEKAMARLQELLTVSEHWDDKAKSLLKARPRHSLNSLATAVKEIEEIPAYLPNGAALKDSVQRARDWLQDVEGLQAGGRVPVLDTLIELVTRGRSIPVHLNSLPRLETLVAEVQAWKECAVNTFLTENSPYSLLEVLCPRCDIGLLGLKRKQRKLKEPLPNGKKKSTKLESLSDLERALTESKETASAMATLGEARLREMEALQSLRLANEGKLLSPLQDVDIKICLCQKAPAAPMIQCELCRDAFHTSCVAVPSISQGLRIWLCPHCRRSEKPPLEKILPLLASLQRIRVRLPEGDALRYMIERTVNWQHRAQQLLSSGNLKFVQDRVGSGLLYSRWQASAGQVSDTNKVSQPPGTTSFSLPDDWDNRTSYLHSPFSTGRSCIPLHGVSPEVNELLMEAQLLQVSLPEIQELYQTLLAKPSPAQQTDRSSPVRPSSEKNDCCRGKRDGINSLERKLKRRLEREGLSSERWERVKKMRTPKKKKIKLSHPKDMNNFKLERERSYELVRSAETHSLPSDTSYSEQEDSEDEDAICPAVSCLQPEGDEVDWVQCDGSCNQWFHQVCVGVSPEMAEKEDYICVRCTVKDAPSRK
Outline: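 KDM5BDeltaAP (200nM final) in 50mM HEPES pH 7.5, 0.01% Tween-20 was preincubated with compound for 10 min at room temperature. A substrate mix of 12.5uM H3K4Me3, 25uM a-ketoglutarate, ascorbate, Fe2+, NAD+ and formaldehyde dehydrogenase was then added. NADH fluorescence (340/450 nm) was read initially and after 30 min.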

[4] = Vero cells viability qHTS for Zika virus inhibitors (AID 1347167)
Outline: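 To flag cytotoxic protease inhibitors, viability is measured by ATP-dependent luminescence (CellTiter Glo) after cells attached overnight receive compound for 24 to 48 hours in DMEM with 4% FBS.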

[5] = Tertiary RLuc qRT-PCR qHTS assay for Zika virus inhibitors (AID 1347169); also: top concentration of the series differs between compounds; nearly all actives have a fitted effect of over 55% in size
Outline: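 Orthogonal cell-based infection assay using recombinant ZIKV-RLuc (Cambodian) in Vero cells; compound added prior to virus at MOI 1-2. Incubation lasts 48-72 hrs at 37 degrees C before live-cell Renilla substrate is added and luminescence measured.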

C=C1/C(=C/C=C2\CCC[C@]3(C)[C@@H]([C@@H](C)OCCC(O)(CC)CC)CC[C@@H]23)C[C@@H](O)C[C@@H]1O
Potency [1]: inactive

Cc1cc(-c2cc(OC(=O)c3ccccc3)ccc2Cl)cc2nnc(Nc3ccc(OCCN4CCCC4)cc3)nc12
Potency [2]: inactive
Potency [1]: inactive

O=C(CN1C2=NCCN2c2ccccc21)c1ccc(-c2ccccc2)cc1
Potency [2]: inactive
Potency [1]: inactive

NC(N)=NC(=O)c1cnn(-c2cccc3ncccc23)c1C1CC1
Potency [2]: inactive
Potency [1]: inactive

O=S(=O)(N[C@H]1CCCC[C@@H]1N1CCOCC1)c1ccc(Cl)cc1
Potency [2]: inactive
Potency [1]: inactive

CC(=O)OC1CC(C)(C(=O)O)CC2C3=CC(=O)C4C5(C)CCC(OC6OC(C(=O)O)C(O)C(O)C6OC6OC(C(=O)O)C(O)C(O)C6O)C(C)(C)C5CCC4(C)C3(C)CCC12C (centres undefined)
Potency [2]: inactive
Potency [1]: inactive

COc1ccc(Sc2ccc(NC(=O)c3ccccc3Cl)cc2C#N)cc1
Potency [2]: inactive
Potency [1]: inactive

CCC(=O)N1CCOc2c(cc(-c3ccc(OC)c(OC)c3)cc2OC[C@H]2CCCN(C)C2)C1
Potency [2]: inactive
Potency [1]: inactive

CC(C)c1cccc(C(C)C)c1NC(=O)Nc1ccc(Sc2ccc([N+](=O)[O-])cc2)cc1
Potency [1]: inactive

Cc1cc(F)ccc1-c1nc(NCCN=C(N)NC#N)nc2c1ccc(=O)n2-c1c(F)cccc1F
Potency [2]: inactive
Potency [1]: inactive

Cc1ccc(-c2ncc[nH]2)cc1NC(=O)c1ccc(OCc2ccccn2)cc1
Potency [2]: inactive
Potency [1]: inactive

O=C(c1ccccn1)N(Cc1cccs1)C1(C(=O)NC2CCCCC2)CCCCC1
Potency [1]: inactive

C/C=C/C=C/c1cc2c(C=O)c(O)c(CC=C(C)C)cc2o1
Potency [2]: 12.6 µM (active)
Potency [1]: 17.8 µM (active)

O=C(NCCO)c1cccc(-c2cc(Nc3ccc(OC(F)(F)F)cc3)ncn2)c1
Potency [2]: inactive
Potency [1]: inactive

Cc1cc2c(cc1N1C(=O)c3cccc4c(CCCO)ccc(c34)C1=O)n(C)c(=O)n2C
Potency [1]: inactive

C=C1C(OC2OC(CO)C(O)C(O)C2O)CC2C(C)(C)C(O)CCC2(C)C1CC/C(C)=C\COC(=O)CC(=O)O (centres undefined)
Potency [2]: inactive
Potency [1]: inactive

C=C(C)[C@@H]1CC=C(COC(=O)NC(=O)c2ncn3c(=O)n(C)nnc23)CC1
Potency [2]: inactive
Potency [1]: inactive

O=C1Cc2c([nH]c3ccc(Br)cc23)-c2ncccc2N1
Potency [1]: inactive

COc1ccc(NC(=O)c2ccc(-c3ccc(C(=N)N)cc3C)cc2)cc1N1CCN(C)CC1
Potency [2]: inactive
Potency [1]: inactive

COC(=O)CC1OC(C)C2=C(O)c3c(O)cccc3C(=O)C23OC13 (centres undefined)
Potency [2]: inactive
Potency [1]: inactive

C=C1C(=O)O[C@@H]2C[C@H](C)C3=CC(=O)[C@H](O)[C@@]3(C)C[C@H]12
Potency [1]: inactive

O=C(NCCN1CCN(c2cccc3c2OCCO3)CC1)c1ccc(F)cc1
Potency [2]: inactive
Potency [1]: inactive

CC(=O)OC1C(=O)C2C3OCC4=C3[C@@](C)(CC[C@@H]4O)CC[C@]2(C)[C@H]1C(C)C (some centres undefined)
Potency [2]: inactive
Potency [1]: inactive

CC[C@@H](C)Nc1cc(C(=O)NC2CC3CC[C@@H](C2)N3c2ccc(C(=O)C3CC3)cn2)c(C)cc1C(N)=O (some centres undefined)
Potency [2]: inactive
Potency [1]: inactive

C=C(C(=O)OC[C@H]1O[C@@H](OC(=O)/C=C/c2ccccc2)[C@H](O)[C@@H](O)[C@@H]1O)C(O)CO (some centres undefined)
Potency [1]: inactive

COc1cccc(OCCCN)c1-c1cc(Nc2cnc(C#N)cn2)n[nH]1
Potency [2]: inactive
Potency [1]: inactive

CCCC(Nc1nc(-c2ccc(NC(=O)NCC)c(OC)c2)ncc1C)c1cccnc1 (centres undefined)
Potency [2]: inactive
Potency [1]: inactive

COc1ccc2c(NC(=O)Nc3cccc(C(F)(F)F)n3)ccnc2c1
Potency [2]: inactive
Potency [1]: inactive

CN[C@H]1CC[C@@H](c2ccc(Cl)c(Cl)c2)c2ccccc21
outcome [3]: inactive

NCCCC(=O)O
outcome [3]: inactive

CCC(CC)(NC(=O)C(C)C)C(=O)N[C@@H](CCCN=C(N)N)C(=O)NC1(C(=O)NC(c2ccc(F)cc2)c2ccc(F)cc2)CCCC1
outcome [4]: inactive
Potency [5]: inactive

COc1ccc(CCO[C@@H]2O[C@H](CO[C@H]3OC[C@](O)(CO)[C@H]3O)[C@@H](OC(=O)/C=C/c3ccc(O)c(O)c3)[C@H](O[C@@H]3O[C@@H](C)[C@H](O)[C@@H](O)[C@H]3O)[C@H]2O)cc1OC
Potency [5]: inactive
